Measurements taken from PMC4336329 (PLoS ONE, 2015).
Out of some 310,000 compounds screened, about 14,000 (4.5%) showed an effect of 50% or more. Effects have a minus sign here. Many of the other results were omitted from the sample, so strong results are more common in it than they were.

Biological target: human ether-à-go-go-related gene (hERG) potassium channel (human, UniProt Q12809)
Assay: primary screen, population patch clamp on CHO cells stably expressing hERG; higher = less effect of the substance
Experimental: Briefly, Chinese hamster ovary (CHO) cells stably expressing the hERG channel were dislodged from tissue culture flasks and dispensed into PPC plates. […] During the recording, background leak currents were estimated by a 100 ms step to -80 mV from an initial holding potential of -70 mV and subtracted from the subsequent current measurement. The campaign was conducted in two phases using slight differences in recording protocol. In the first phase, the initial voltage pulse used a 100 ms step to -30 mV from a holding potential of -70 mV, a 2 s conditioning step to +25 mV, and a 2 s test step to -30 mV. During the second phase of the screen, the potential during the conditioning step was raised to +45 mV. In both phases of the campaign, a secondary voltage pulse was applied using the same parameters as the second phase initial pulse. The initial and secondary pulses were applied in the absence of compound, and upon application of 1 μM and 10 μM test concentrations. […]
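Also: peak tail current of the secondary pulse compared with the same well before compound.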

Sequence of human ether-à-go-go-related gene (hERG) potassium channel (Q12809 whole entry, looked up): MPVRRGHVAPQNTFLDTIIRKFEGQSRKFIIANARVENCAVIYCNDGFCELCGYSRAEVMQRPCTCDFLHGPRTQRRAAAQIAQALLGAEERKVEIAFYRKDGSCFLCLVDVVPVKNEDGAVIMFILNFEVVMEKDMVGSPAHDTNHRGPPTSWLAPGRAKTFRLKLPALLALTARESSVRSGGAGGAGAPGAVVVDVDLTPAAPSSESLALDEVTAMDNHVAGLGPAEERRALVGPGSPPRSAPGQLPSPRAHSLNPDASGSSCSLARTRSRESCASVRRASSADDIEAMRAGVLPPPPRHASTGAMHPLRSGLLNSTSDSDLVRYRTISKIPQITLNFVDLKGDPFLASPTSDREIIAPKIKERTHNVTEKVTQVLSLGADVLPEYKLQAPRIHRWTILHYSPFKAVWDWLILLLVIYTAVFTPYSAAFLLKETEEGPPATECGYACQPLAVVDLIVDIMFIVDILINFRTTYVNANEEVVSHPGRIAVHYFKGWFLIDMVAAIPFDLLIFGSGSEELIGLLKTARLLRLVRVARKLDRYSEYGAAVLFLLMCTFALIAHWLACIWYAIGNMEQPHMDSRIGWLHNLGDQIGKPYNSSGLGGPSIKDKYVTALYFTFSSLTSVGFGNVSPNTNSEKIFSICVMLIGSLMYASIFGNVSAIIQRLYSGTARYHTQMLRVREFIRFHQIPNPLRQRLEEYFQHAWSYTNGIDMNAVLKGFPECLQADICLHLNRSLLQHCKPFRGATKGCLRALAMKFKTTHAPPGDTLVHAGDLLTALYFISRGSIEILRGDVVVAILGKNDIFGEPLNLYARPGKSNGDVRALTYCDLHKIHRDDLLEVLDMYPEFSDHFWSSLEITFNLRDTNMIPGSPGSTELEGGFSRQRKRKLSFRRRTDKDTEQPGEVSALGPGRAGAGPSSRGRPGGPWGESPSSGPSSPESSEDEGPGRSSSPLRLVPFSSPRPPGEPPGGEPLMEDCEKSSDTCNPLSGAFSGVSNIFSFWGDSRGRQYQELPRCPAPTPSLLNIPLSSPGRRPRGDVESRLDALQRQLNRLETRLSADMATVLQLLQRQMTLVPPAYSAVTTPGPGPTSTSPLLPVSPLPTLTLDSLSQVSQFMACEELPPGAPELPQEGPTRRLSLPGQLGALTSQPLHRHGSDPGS

SMILES	hERG current change (%, negative = inhibition) at 10uM [%]
O=C1NC(c2ccc(-c3ccccc3[N+](=O)[O-])o2)C(C(=O)c2ccc(Cl)cc2)C(O)(C(F)(F)F)N1 (stereo not shown)	2.13
Clc1ccc(-c2noc(CN3CCOCC3)n2)cc1	4.83
CSc1ccc(/C=N/NC(=O)CN2CCN(Cc3ccc(C)cc3)CC2)cc1	-63.2
Cc1ccc(NC(=O)NCC(c2ccccc2)N(C)C)cc1 (stereo not shown)	12.4
O=C(CSc1nnc(-c2ccc(F)cc2)o1)N1CCN(C(=O)c2ccco2)CC1	-38.4
CN1CCc2nc(SCc3ccccc3Br)c(C#N)cc2C1	-28.2
OCCN1CCOCCOc2ccccc2OCCOCC1	1.57
CCN(CC(=O)NCc1ccc(Cl)cc1)C(=O)CSc1cc(C)ccc1C	-47.5
CCOC(=O)Cn1cc(C#N)c2ccccc21	15.1
CCOC(=O)C1(Cc2cccc(OC)c2)CCN(Cc2cnc(SC)nc2)CC1	-27
COc1cc(CNCCO)cc(Br)c1OCc1ccccc1.Cl	-25.4
CN(C)CCCN(Cc1ccccc1)C(=S)NCc1ccccc1	-24.7
CC1CCCN(CC(=O)Nc2ccc(S(=O)(=O)N3CCCC3)cc2)C1 (stereo not shown)	1.82
CC(=O)c1cccc(NC(=O)c2ccc(-c3ccccc3[N+](=O)[O-])o2)c1	-17.4
CC(C(=O)Nc1ccc(Br)cc1C(=O)c1ccccc1)N1CCOCC1 (stereo not shown)	-58.6
CSCCC(NC(=O)c1ccc(Cl)cc1Cl)C(=O)OC1CCCCC1=O (stereo not shown)	-26.7
Cc1ccc(S(=O)(=O)N2CCC(C(=O)OCC(=O)N3CCc4ccccc43)CC2)cc1	-25.4
CCOC(=O)/C(=N\Nc1ncnc2ccccc12)c1ccc(OC)cc1	15
CC(=O)N1N=C(c2ccc(Cl)cc2)CC1c1ccco1 (stereo not shown)	7.11
O=S(=O)(Nc1ccncc1)c1ccc(Cl)c(Cl)c1	18.4
CCCCCNc1nc(NCCCO)c(C#N)c2c1CN(C)CC2	-75.2

SMILES	hERG current change (%, negative = inhibition) at 10uM [%]
COCCNc1nnc(SC(C)C(=O)Nc2c(C)n(C)n(-c3ccccc3)c2=O)s1 (stereo not shown)	11.8
O=C(CN1CCOCC1)N/N=C/c1ccc(-c2ccc(Br)cc2)o1	-67.1
O=C(O)CCC(=O)Nc1ccc(F)cc1	12.7
CN1CCN(c2cc(-c3ccccc3)nc3cc(-c4ccc(F)cc4)nn23)CC1	-14.5
O=C(O)CCC(=O)N1CCN(c2nc(-c3ccccc3)c3cc(Br)ccc3n2)CC1	3.79
O=C(CN1CCN(S(=O)(=O)c2ccc(Cl)cc2)CC1)Nc1ccc(F)cc1F	-78.3
O=S(=O)(Nc1ccc2nc(-c3ccco3)[nH]c2c1)c1ccccc1	-58.4
C=C(c1ccccc1O)n1ccnc1	27.8
Cc1nc2ccccc2n1CC(O)COc1ccc(Br)cc1 (stereo not shown)	-49.9
CC1=CN2C(=N)/C(=C/c3ccc(Sc4ccc(C)cc4)o3)C(=O)N=C2S1	10.1
O=C(c1cccc(F)c1)N1CCc2ccccc2C1	-7.14
COc1cc(/C=C2\C(=O)ON=C2c2ccccc2)cc(Cl)c1O	-49.9
CC1(C)S[C@@H]2[C@H](NC(=O)COc3ccccc3)C(=O)N2C1C(=O)OCc1ccccc1 (stereo partly shown)	-48.1
COc1ccc(-c2cc(C(=O)NC3CCCC3)c3ccccc3n2)cc1	-21.6
Cc1nn(C(C)C)c(C)c1CN1CCN(Cc2ccsc2)C(CCO)C1 (stereo not shown)	0.518
O=C(Nc1nnc(Cc2ccc(Cl)cc2)s1)c1cccnc1	13.9
COc1cc(OC)c(C(=O)Nc2cc(Cl)ccc2-n2cncn2)cc1OC	-55
CC(=O)NC12CC3CC(C1)CC(C(=O)Nc1nccs1)(C3)C2	6.58
CC(C)(C)c1ccc(S(=O)(=O)Nc2ccc(C(=O)N3CCCC3)cc2)cc1	-61.9
O=C(C1CCN(S(=O)(=O)c2ccc(-n3cnnn3)cc2)CC1)N1CCN(c2ccccc2)CC1	-35.7
CCOc1ccc(CC(=O)OCc2cc(=O)n3cc(Br)ccc3n2)cc1	-6.01

SMILES	hERG current change (%, negative = inhibition) at 10uM [%]
O=C(NC(=S)Nc1ccccc1Br)c1ccc2c(c1)OCO2	-56.4
CCOC(=O)C1CCN(C(=O)c2cc(OCC)c(OCC)c(OCC)c2)CC1	-3.3
COc1cc(O)c(C(CC(=O)N2CCCC(C)C2)c2cc(OC)c(OC)c(OC)c2)c(OC)c1 (stereo not shown)	2.69
Cc1ccc2sc(N(CCCN(C)C)C(=O)c3ccc(S(=O)(=O)N4CCOCC4)cc3)nc2c1C.Cl	-35.9
O=C(Cc1ccsc1)NCc1ccccc1F	17.1
CN(Cc1cnn(C)c1)C(=O)c1ccc(OC2CCN(CCc3ccccc3)CC2)cc1	-42.9
O=C(c1cccc(F)c1)N1CCN(c2ccc([N+](=O)[O-])c3cccnc23)CC1	-66.1
CCOc1ccccc1N(C)C(=O)c1sc2ncn(CC(=O)N3CCCCC3C)c(=O)c2c1C (stereo not shown)	6.44
CN(C)CCN1C(=O)C(O)=C(C(=O)c2ccco2)C1c1ccccc1F (stereo not shown)	11.9
CCOC(=O)C(C)Oc1ccc(OCc2ccccc2)cc1 (stereo not shown)	20.1
CCCCOC(=O)Nc1ccc(C(=O)OCCC)cc1	-12.9
CNc1cc(C)c(C#N)c2nc3ccccc3n12	-8.75
CC1(C)Cc2c(C#N)c(N3CCN(C(=O)c4ccco4)CC3)nc(-c3ccco3)c2CS1	-21.6
CCOC(=O)[C@H]1[C@H]2COc3ccc(C)cc3[C@@H]2N2C(=O)CN(Cc3ccc(C)cc3)C(=O)[C@@]12C	4.36
COc1cc(C(CCN2CCCC2)c2c(OC)cc(OC)c3c(C)cc(=O)oc23)cc(OC)c1OC (stereo not shown)	-75.5
CS(=O)(=O)O.CSc1ccc2c(c1)C(N1CCN(C)CC1)Cc1ccccc1S2 (stereo not shown)	-65.9
O=C(NCCCN1CCN(Cc2ccccc2Cl)CC1)Nc1ccccc1	-56.8
CN1CCN(C(=O)CCc2ncc(C(F)(F)F)cc2Cl)CC1	11.7
CCOc1ccc(CCNC(=O)CCC(=O)N2CCSc3ccccc32)cc1OCC	-2.52
CCn1cc(C(=O)NCCCN2CCC(C)CC2)c(=O)c2cc(S(=O)(=O)N(C)C3CCCCC3)ccc21	-80
CCOCCCn1c(=NC(C)=O)c(C#N)cc2c(=O)n3ccccc3nc21	-15.4

SMILES	hERG current change (%, negative = inhibition) at 10uM [%]
CC(NCC(O)COCCC12CC3CC(CC(C3)C1)C2)c1ccccc1.Cl (stereo not shown)	-53.8
CCN(CC(=O)NCc1ccc(F)cc1)C(=O)c1cc2ccccc2o1	-55.9
Cc1ccc(OCCC(=O)OCC(=O)Nc2cc(S(=O)(=O)N(C)C)ccc2C)cc1	-26.6
O=C(CNC(=O)c1ccccc1)NCC(O)c1ccc([N+](=O)[O-])cc1 (stereo not shown)	10.7
COc1ccc(-n2c(SCC(=O)O)nc3sc4c(c3c2=O)CCC4)cc1	18.9
CCCCCC1CCC(C(=O)N2CCOCC2)CC1 (stereo not shown)	-2.44
CNc1nc(C)c(C(=O)OCc2ccccc2)s1	15.9
c1cnc2ccc(C(c3nnnn3C3CCCCC3)N3CCN4CCCC4C3)cc2c1 (stereo not shown)	-109
O=C(c1ccco1)N1CCN(S(=O)(=O)/C=C/c2ccccc2)CC1	-38.3
O=C(CCCC1=NS(=O)(=O)c2ccccc2N1)N1CCN(c2ccc(Cl)cc2)CC1	-61.1
CC(C)C(=O)Nc1ccc([N+](=O)[O-])cc1Br	-5.22
COc1ccccc1NC(=O)C1CCN(C(=O)C2CC(=O)N(c3ccc(C)cc3)C2)CC1 (stereo not shown)	-9.15
COc1ccc(-n2c(O)c(C=NCCCn3ccnc3)c(=O)[nH]c2=O)cc1	14.1
O=C(Oc1ccc(F)cc1)c1cccnc1	17.1
CN(C)S(=O)(=O)c1ccc(F)c(C(=O)Nc2ccccc2C(=O)NC2CC2)c1	-38.7
O=S(=O)(c1ccccc1)c1nc(-c2ccccc2)oc1NCc1cccnc1	8.28
CCOC(=O)CSc1nc2ccccc2c(=O)n1CC1CCCC1	-67.3
Cc1cc(NCC(C)C)n2ncnc2n1	14
Cc1ccc(SCc2ccc(C(=O)N3CCCC3)cc2)cc1	-30.1
